KB-3-1 tox – KB-3-1 parental cell cytotoxicity. Potency, µM (highest dose often 46.1 µM), actives largely listed as cytotoxic. KB-3-1 viability, CellTiter-Glo ATP luminescence, 72 h. hit rate 1.4% among 400,000. AID 1347075; further: potency means the concentration at half of the fitted maximal effect; on the % scale 0 is the no-effect control and ±100 the full control effect; nearly all actives have a fitted effect of over 60% in size
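Using CellTiter-Glo luminescence, growth of non-resistant KB-3-1 adenocarcinoma cells is assessed 72 h after pin-tool compound addition at 37 °C. Normalized responses across the concentration series yield fitted curves.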
KB-V1 cytotox – KB-V1 MDR subline cytotoxicity; Potency, µM (highest dose often 46.1 µM), usual class: cytotoxic; hit rate 3.4% among 400,000; KB-V1 MDR cells viability, CellTiter-Glo, 72 h; further: potency means the concentration at half of the fitted maximal effect; on the % scale 0 is the no-effect control and ±100 the full control effect; nearly all actives have a fitted effect of over 60% in size
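Luminescent ATP read-out (CellTiter-Glo, 10 min) measures survival of drug-selected KB-V1 MDR cells after 72 h, 37 degrees C compound exposure. Medium: phenol-red-free DMEM, 10% FBS. Values from fitted concentration-response curves.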
SW480 rereplic – induces DNA re-replication in SW480 colon adenocarcinoma cells; Potency, µM (titrated, usually from 46.1 µM), without a hit: at the highest dose re-replication activation, hits mostly activators; SW480 DNA re-replication, Hoechst DNA content imaging, 48 h; hit rate 1.8% among 340,000; further: potency means the concentration at half of the fitted maximal effect; % of control where 0% means no effect; nearly all actives have a fitted effect of over 55% in size
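DNA re-replication was detected as more nuclei of elevated Hoechst intensity after 48 hr exposure to compound (23 nL pinned per well of 250 cells).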
IL-1B inflam inh – inhibitors of inflammasome signaling (IL-1 beta secretion) | THP-1 LPS/ATP IL-1B secretion, AlphaLISA, 16 h; hits give low values | activity change, % at 57.5 µM | hit rate 4.7% among 360,000 | AID 743279; in the data active means activity change below about -50%; inconclusive means mostly about -30% to -49%; further: on the % scale 0 is the no-effect control and ±100 the full control effect
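THP-1 cells pretreated 1 hr with compounds (up to 57.5 uM final), then stimulated with LPS (250 ng/mL final) plus ATP (1.25 mM final); secreted IL-1B measured by AlphaLISA after 16 hr, decreased signal indicating inhibition.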
MCF10A rerep – induces DNA re-replication in MCF 10a normal breast cells. MCF 10A DNA re-replication, Hoechst nuclear intensity, 48 h. Potency, µM (series often up to 46.1 µM), without a hit: at the top dose activity, positive = re-replication, most hits filed as activators. hit rate 2.9% among 350,000. AID 624296; further: potency means the concentration at half of the fitted maximal effect; % of control where 0% means no effect; nearly all actives have a fitted effect of over 50% in size
Numbers without * were called inactive; i = inactive; u = inconclusive; x = no result given; [ ] = remark or other dose. Shown are actives, neighbours in structure and some others; about 9.9% of the full set was active somewhere. Unless noted, the call rests on the fitted dose curve; in most records, active means well fitted curve in the direction sought with a large enough effect; inconclusive means small, poorly fitted or top-dose-only effect, or another doubt; inactive means no such curve, though single readings can be large; an effect the other way counts as inactive or inconclusive.

SMILES	KB-3-1 tox	KB-V1 cytotox	SW480 rereplic	IL-1B inflam inh	MCF10A rerep
COc1ccc(CCC(=O)N(C)CC(=O)Nc2ccc(Cl)c(C(F)(F)F)c2)cc1	i	u	-35%	i	u
Cc1cc(C)n2c(SCC(=O)NCc3ccco3)nnc2n1	i	i	1%	-1	5%
Cc1ccc(C(=O)Cc2ccccc2)o1	i	i	1µM*	12	1%
O=C(NNc1ccccc1)/C(=C\c1cccnc1)NC(=O)c1ccccc1	i	i	1%	-5	16%
CCOC(=O)c1sc2ccccc2c1S(=O)(=O)N1CCN(c2cc(C)ccc2C)CC1	i	i	x	x	x
O=C(NCCc1ccccc1)c1ccc(NC(=O)C2CC2)cc1	i	u	0%[9.22 µM]	0	-1%
COc1ccc(N2CCN(c3nc4ccccn4c(=O)c3/C=C(\C#N)S(=O)(=O)c3ccccc3)CC2)cc1	i	i	5%	0	14%
CCOC(=O)c1ccc(N2CC(O)=C(c3nc4ccccc4c(=O)[nH]3)C2=N)cc1	i	i	1%	-8	21µM*
Cc1ccc(N2CC(C)Cn3c2nc2c3c(=O)n(Cc3cccc(Cl)c3)c(=O)n2C)cc1 (stereo unspecified)	i	i	x	x	x
CCC(CC)C(=O)c1c[nH]c(C(=O)N2CCN(c3ccccc3)CC2)c1	i	i	1%	-15	-4%
O=C(Nc1cccc2ncccc12)c1cc([N+](=O)[O-])ccc1Cl	18µM*	u	u	-88*	u
Cc1ncc([N+](=O)[O-])n1CCOC(=O)NC(NCc1ccccc1Cl)C(Cl)(Cl)Cl (stereo unspecified)	u	7.3µM*	u	-29	25%
CCN(CC)c1ccc2cc(-c3nc(-c4ccc(OC)cc4)cs3)c(=O)oc2c1	i	18µM*	1.8µM*	82	u
COc1ccccc1N1CCN(C(c2cccs2)C(C)NC(=O)c2cccs2)CC1 (stereo unspecified)	i	4.1µM*	1%	-9	2%
NC(=O)C(=O)N/N=C/c1cccc(C(F)(F)F)c1	i	i	-1%	-1	1%
COc1ccc(OC)c(C(=O)Nc2c(O)ccc3ccccc23)c1	i	i	-1%	u	0%
COc1ccc(Br)cc1/C=N/NC(=O)c1ccco1	i	i	10%	38	-2%
O=C(NCc1ccc2c(c1)OCO2)C1CC(c2ccc(Cl)c(Cl)c2)=NO1 (stereo unspecified)	i	i	0%	u	2.6µM*
COc1cccc(Cn2c(NCC(C)C)nc3c2c(=O)n(C)c(=O)n3C)c1	i	3.3µM*	-6%	21	u
C[C@@H](NC(=O)c1cc2c([nH]c3ccccc32)c(-c2ccccc2)n1)C(=O)O	i	i	4%	6	-10%
CCOc1cc(N2CCOCC2)c(OCC)cc1NC(=O)COC(=O)CCOc1cc(C)ccc1C	i	i	0%	-86*	u
COc1cccc(-c2noc(C3CCCN(S(=O)(=O)c4cccc(Cl)c4C)C3)n2)c1 (stereo unspecified)	i	15µM*	3%	7	25%
CC(=O)Nc1cccc(-c2ccnc3c2CC(C)(C(=O)NCc2ccc(F)c(F)c2)O3)c1 (stereo unspecified)	15µM*	u	x	82	x
COc1cc(C(=O)Nc2ccc3oc(-c4ccccc4)nc3c2)cc(OC)c1OC	i	8.2µM*	x	x	x
O=C(Nc1ccccc1)c1cccc(S(=O)(=O)N2CCCCC2)c1	i	i	-16%	15	1%
SMILES	KB-3-1 tox	KB-V1 cytotox	SW480 rereplic	IL-1B inflam inh	MCF10A rerep
COc1ccc(NC(=O)C2CCCN2C(=O)OC(C)(C)C)cc1 (stereo unspecified)	i	i	-1%	11	-9%
COc1ccccc1N1CCN(C(=O)c2nn(-c3ccc(C)cc3)c(=O)n(C)c2=O)CC1	i	i	x	x	x
O=c1[nH]c(/C=C/c2ccc(Br)cc2)nc2ccccc12	i	i	-6%	-8	u
CN(C(=O)CSCC(=O)Nc1ccc(Cl)cc1)C1CCCCC1	i	i	-13%	-53*	-2%
N=c1cc(C2(O)CCCCC2)n2c(nc3ccccc32)s1	u	16µM*	u	u	18µM*
CCn1c(SCC(=O)N2CCCc3ccccc32)nnc1-c1cccs1	i	u	1%	-5	-1%
O=C(C=C=Nc1ccccc1)C(=O)N=C=Cc1ccccc1	i	i	u	-101*	4.6µM*
Oc1cccc(/C=N/Nc2cc(N3CCOCC3)nc(N3CCOCC3)n2)c1	i	u	5.8µM*	-54*	u
Cc1nc2c(c3c1[nH]c1ccccc13)C(O)CC(C)(C)C2 (stereo unspecified)	u	16µM*	u	-11	18µM*
CC(=O)C1=C(C)NC(SCC(=O)Nc2nccs2)=C(C#N)C1c1ccccc1Cl (stereo unspecified)	i	i	6.5µM*	u	1.8µM*
C#CCNC(=O)C1CCN(c2ccc(S(=O)(=O)N3CCOCC3)cc2Cl)CC1	u	u	9%	10	3%
COc1ccc(S(=O)(=O)Nc2cccc(N(C)S(C)(=O)=O)c2)cc1Br	i	15µM*	-2%	-7	1%
COCCNC(=O)C(c1ccc(C)o1)N(C(=O)Cn1nnc2ccccc21)c1ccccc1 (stereo unspecified)	i	i	-18%	7	12%
Cn1c(-c2ccc3c(c2)OCO3)cnc1N	i	u	-1%	2	u
COc1cccc(C(=O)/C=C/c2ccc(OCC#N)c(OC)c2)c1	u	u	23µM*	-102*	9.2µM*
CCS(=O)(=O)c1ccc(N=Nc2ccc(O)c3ncccc23)c(OC)c1	15µM*	u	4.6µM*	111	u
CC(C)c1ccc(Cc2cn3cc(-c4cc5ccccc5oc4=O)nc3s2)cc1	0.58µM*	u	x	x	x
COc1ccccc1CCNC(=O)C(C)Sc1nc(-c2ccccc2)cc(C(F)(F)F)n1 (stereo unspecified)	i	i	x	x	x
Cc1cccc2nc(CSc3nc4ccccc4[nH]3)cn12	i	i	-4%	-66*	-4%
CS(=O)(=O)c1ccc(C(=O)Nc2cc(S(C)(=O)=O)ccc2Cl)cc1	i	i	0%	-16	3%
CC1(C)Cc2c(sc(NC(=O)COc3ccc(Cl)cc3)c2C#N)C(C)(C)N1	i	i	u	-70*	u
COc1ccccc1C(CCN(Cc1cccs1)C(C)=O)c1ccco1 (stereo unspecified)	i	i	2%	-98*	19%
COc1ccc(OC)c(CNC(=O)C2CCN(c3nc4ccccc4nc3C(F)(F)F)CC2)c1	i	i	x	x	x
COC(=O)c1sc(NC(=O)C2CCCO2)c(C(=O)OC)c1C (stereo unspecified)	i	i	-4%	2	2%
Nc1nc(=S)c2ncn(C3CCCC3)c2[nH]1	i	i	-2%	10	6%
